From PubChem
IL-1B inflam inh: inhibitors of inflammasome signaling (IL-1 beta secretion); THP-1 LPS/ATP IL-1B secretion, AlphaLISA, 16 h; stronger effect = lower value; activity change, % at 57.5 µM; hit rate 4.7% among 360,000; AID 743279; in the data active means activity change below about -50%; inconclusive means mostly about -30% to -49%; further: on the % scale 0 is the no-effect control and ±100 the full control effect
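THP-1 cells pretreated 1 hr with compounds (up to 57.5 uM final), then stimulated with LPS (250 ng/mL final) plus ATP (1.25 mM final); secreted IL-1B measured by AlphaLISA after 16 hr, decreased signal indicating inhibition.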
TGFb inhibitor: inhibitors of TGF-b signaling; HepG2 CAGA-GFP TGF-b/SMAD3 reporter, GFP fluorescence, 18 h; TGF-beta stimulated, 500 pg/mL final; Potency, µM (doses to about 46.1 µM), for inactives: at the top dose activity, negative = inhibition, usual class: inhibitors; AID 588855; hit rate 1.2% among 410,000; further: potency means the concentration at half of the fitted maximal effect; on the % scale 0 is the no-effect control and ±100 the full control effect; nearly all actives have a fitted effect of over 65% in size
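HEPG2 CAGA-GFP reporter cells (1000/well, DMEM with 1% FBS) received compounds, then recombinant TGF-beta at 500 pg/mL final for 18 hours at 37 degrees C. Per-cell GFP summed per well was normalised to unstimulated and stimulated DMSO controls before curve fitting.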
TDP1 cell CPT: growth inhibition of DT40 Tdp1-/-;hTDP1 cells with camptothecin (screen for TDP1 inhibitors); chicken DT40 Tdp1-/-;hTDP1 cells + 20 nM CPT, ATP luminescence, 48 h; hit rate 12% among 420,000; Potency, µM (highest dose often 46.2 µM), inactives show top-dose activity change, negative = growth inhibition, usual class: inhibitors; further: potency means the concentration at half of the fitted maximal effect; on the % scale 0 is the no-effect control and ±100 the full control effect; nearly all actives have a fitted effect of over 55% in size
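Chicken DT40 Tdp1-/- cells stably complemented with human TDP1 were seeded at 400 cells/well in medium containing 20 nM camptothecin, exposed to pin-transferred compounds, and grown at 37 °C for at least 48 hr. Viability was read as ATP luminescence.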
TDP1 inh: TDP1 (human) enzyme inhibition; recombinant TDP1, AlphaScreen DNA substrate cleavage; AID 485290; Potency, µM (series often up to 130 µM), without a hit: top-dose activity change, negative = inhibition, most hits filed as inhibitors; Q9NUW8; hit rate 0.28% among 350,000; further: potency means the concentration at half of the fitted maximal effect; on the % scale 0 is the no-effect control and ±100 the full control effect; nearly all actives have a fitted effect of over 40% in size
Target sequence (Q9NUW8 whole entry, looked up): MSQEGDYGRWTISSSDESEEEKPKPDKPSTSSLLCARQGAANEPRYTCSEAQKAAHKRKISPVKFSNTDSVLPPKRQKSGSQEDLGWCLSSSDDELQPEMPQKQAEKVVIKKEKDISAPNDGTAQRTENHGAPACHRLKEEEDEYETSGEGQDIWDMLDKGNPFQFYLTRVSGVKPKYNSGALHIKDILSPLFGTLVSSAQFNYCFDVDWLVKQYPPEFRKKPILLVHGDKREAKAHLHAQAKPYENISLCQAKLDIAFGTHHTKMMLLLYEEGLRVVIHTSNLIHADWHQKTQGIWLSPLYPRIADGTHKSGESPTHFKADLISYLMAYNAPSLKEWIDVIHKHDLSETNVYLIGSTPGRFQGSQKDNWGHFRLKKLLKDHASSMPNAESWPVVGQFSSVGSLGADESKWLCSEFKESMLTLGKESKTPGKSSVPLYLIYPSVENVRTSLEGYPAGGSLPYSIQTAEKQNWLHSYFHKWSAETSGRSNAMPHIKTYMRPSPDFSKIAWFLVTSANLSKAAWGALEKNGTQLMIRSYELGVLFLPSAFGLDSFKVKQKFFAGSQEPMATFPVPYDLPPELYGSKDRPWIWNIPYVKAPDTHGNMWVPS
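Tdp1 1 nM final; 15 min RT w/ cpd; substrate 15 nM, 5 min; beads 10 ug/ml, 10 min; AlphaScreen read. Neg ctrl: no enzyme.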
HepG2 tox: counter-screen for TGF-b inhibitors: cytotoxicity in HepG2 cells. AID 588856. hit rate 0.76% among 410,000. Potency, µM (top dose mostly 46.1 µM), for the others: at the highest dose activity change, negative = cytotoxicity, actives largely listed as cytotoxic. HepG2 CAGA-GFP viability, ATP luminescence, 18 h; further: potency means the concentration at half of the fitted maximal effect
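CellTiter-Glo luminescence gave cytotoxicity after 18 hours at 37 degrees C. The cells were HepG2 CAGA-GFP in 1% FBS DMEM, stimulated with 500 pg/mL TGF-beta after compound addition. %Activity was normalised to no-cell wells (complete cell-killing) and DMSO (no toxicity), and curves were fitted and classified.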
TDP1 cell noCPT: qHTS for Inhibitors of human tyrosyl-DNA phosphodiesterase 1 (TDP1): qHTS in cells in absence of CPT; DT40 Tdp1-/- hTDP1 cells, no CPT, ATP luminescence, 48 h; Potency, µM (series often up to 46.2 µM), without a hit: at the top dose activity change, negative = growth inhibition, most hits filed as inhibitors; hit rate 15% among 420,000; further: potency means the concentration at half of the fitted maximal effect; on the % scale 0 is the no-effect control and ±100 the full control effect; nearly all actives have a fitted effect of over 55% in size
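Cells were dispensed at 400 per well, compounds added by pin tool, plates incubated ≥48 hr at 37 °C, then CellTiter-Glo added for 30 min at room temperature before luminescence reading. Line: DT40 Tdp1-/- complemented with hTDP1; camptothecin omitted.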
* = called active by the depositor; u = inconclusive; x = no result shown; [ ] = dose if it differs, or a comment. A selection: hits, their analogues and other compounds. The true share with any hit is near 18%. Unless noted, the call rests on the fitted dose curve; in most records, active means well fitted curve in the direction sought with a large enough effect; inconclusive means small, poorly fitted or top-dose-only effect, or another doubt; inactive means no such curve, though single readings can be large; an effect the other way counts as inactive or inconclusive.

SMILES	IL-1B inflam inh	TGFb inhibitor	TDP1 cell CPT	TDP1 inh	HepG2 tox	TDP1 cell noCPT
COc1ccccc1CN1CCC2(CC1)CCN(C(=O)c1cc(C(F)(F)F)cc(C(F)(F)F)c1)CC2	x	x	u	x	x	20.6µM*
CCSc1nc(-c2ccccc2)nc2c1Cc1c(CO)cnc(C)c1O2	x	5.7%	-9.4%	0.0%	9.2%	-1.7%
CCOC(=O)N1N=C(C)CC1(O)c1ccc(Cl)cc1 (stereo not given)	-15.5	-11.9%	1.7%	6.0%	-12.4%	-0.1%
O=C(Nc1nc2ccccc2[nH]1)c1ccccc1F	1.1	0.6%	u	5.1%	2.24µM*	11.6µM*
Cc1cccn2c(=O)c(C=O)c(N3CCSCC3)nc12	-50.5*	-17.8%	-27.4%	x	-11.8%	-17.0%
CC1Cc2ccccc2N1S(=O)(=O)c1cccc(C(=O)N2CCN(c3ncccn3)CC2)c1 (stereo not given)	-66.4*	-8.3%	u	2.5%	-19.6%	u
CCn1c(SCC(=O)Nc2cc(Cl)ccc2OC)nnc1C1CC1	2.0	1.1%	3.0%	4.5%[0.0935 µM]	0.5%	4.1%
CCOc1ccccc1/C=C/c1onc(C)c1S(=O)(=O)N1CCC(C(=O)N(CC)CC)CC1	-11.2	u	14.6µM*	0.1%	4.7%	16.4µM*
Cc1cc(C)n(-c2nc3ccccc3nc2N2CCN(C(=O)c3ccc(Cl)cc3)CC2)n1	-58.7*	-6.1%	u	-2.2%	-11.2%	u
COc1ccccc1NC(=O)C(C)OC(=O)Cc1ccsc1 (stereo not given)	15.4	-3.0%	-4.2%	3.1%	2.5%	5.0%
Cc1cc(OCC(=O)Nc2sc3c(c2C#N)CC(C)(C)NC3(C)C)c(C(C)C)cc1Cl	7.2	23.1%	u	4.7%	-21.6%	16.4µM*
COc1cc(C(=O)Nc2nc(-c3ccc(F)cc3)cs2)ccc1OCC(=O)N1CCOCC1	u	u	18.4µM*	0.0%	-39.8%	11.6µM*
O=C(O)Cc1cc(I)c(Oc2cc(I)c(O)c(I)c2)c(I)c1	x	x	5.9%	-5.3%[56.1 µM]	x	0.3%
COc1ccc(CNc2oc(-c3ccccc3)nc2C#N)cc1	76.1	-2.5%	-0.4%	5.2%	-2.6%	-23.8%
Cc1c(C(=O)Nc2cccc(C(F)(F)F)c2)oc2ccc(S(=O)(=O)N(C)C3CCCCC3)cc12	x	-18.0%	11.6µM*	5.2%	-22.5%	13µM*
COc1ccc(NC(=O)Cn2nnc(-c3ccccc3)c2COc2ccc3ccccc3c2)cn1	-10.2	u	20.6µM*	x	-32.7%	23.1µM*
O=C(CCN1CCC(c2ccccc2)C1)c1ccc2c(c1)OCCO2 (stereo not given)	-14.3	u	2.06µM*	7.1%	-30.9%	1.84µM*
COc1ccc(NC(=O)CN(c2ccccc2F)S(=O)(=O)c2ccc(C)cc2)c(OC)c1	51.2	1.4%	16.4µM*	7.0%	-35.6%	14.6µM*
NC(N)=NCCC[C@H](N)C(=O)N1CCC[C@H]1C(=O)N1CCC[C@H]1C(=O)NCC(=O)N[C@@H](Cc1ccccc1)C(=O)N[C@@H](CO)C(=O)N1CCC[C@H]1C(=O)N[C@@H](Cc1ccccc1)C(=O)O	x	x	x	7.5%	x	x
COc1cccc(-c2onc3ccc(C(C)=O)cc23)c1	-5.7	0.4%	-12.9%	x	-17.7%	-8.1%
Cc1cc(OCC(=O)Nc2ccc(CN3CCOCC3)cc2)ccc1Cl	-51.4*	-21.5%	-73.7%	1.8%	-65.6%	u
Cc1ccc(-c2nc3c(Cl)cc(C(F)(F)F)cn3c2Cc2ccccc2C(F)(F)F)cc1	17.7	x	1.2%	x	x	-23.1%
CCOC(=O)c1cnc2ccc(OCC)cc2c1NCCN1CCOCC1	-25.2	-13.0%	u	5.6%	-54.0%	20.6µM*
CSc1nn(CC(=O)Nc2cc(C)ccc2C)c(N)c1S(=O)(=O)c1ccccc1	x	-25.0%	u	0.0%	-6.7%	6.51µM*
O=C(Nc1nnc(CCS(=O)(=O)c2ccc3ccccc3c2)s1)c1ccc([N+](=O)[O-])cc1	6.8	0.0%	-20.9%	-1.9%	5.0%	u
SMILES	IL-1B inflam inh	TGFb inhibitor	TDP1 cell CPT	TDP1 inh	HepG2 tox	TDP1 cell noCPT
CN(C)CCNC(=O)c1ccc2c(c1)N(Cc1c(F)cccc1Cl)C(=O)c1ccccc1S2	x	u	16.4µM*	2.3%	-66.8%	23.1µM*
CCN(CC)CCSc1nc(O)c(-c2ccccc2)c(=O)n1-c1ccccc1	-3.6	-6.4%	7.4%	4.8%	-3.9%	2.0%
COc1ccc(/C=C/C(=O)NCC2Cc3cccc(-c4nc(C)cnc4C)c3O2)cc1OC (stereo not given)	x	x	8.7%	x	x	-3.6%
Cc1ccccc1NC(=O)CSc1ccc(-c2ccc(-n3cccn3)cc2)nn1	8.2	-8.9%	-3.7%	x	1.4%	7.9%
O=C(OCC(=O)N1CCc2ccccc2C1)c1ccc(O)cc1	13.7	-5.6%	-26.2%	0.4%	0.4%	10.5%
COC(=O)CC1C(C)(C)C(OC(C)=O)[C@@]2(O)C=C3C4CC(=O)OC(c5ccoc5)[C@]4(C)CCC3[C@@]1(C)C2=O (stereo not given in full)	x	x	7.3%	9.0%[56.1 µM]	x	-1.5%
CC1CCCC(C)N1/N=C/c1ccc(O)c(O)c1 (stereo not given)	51.9	6.0%	-16.7%	x	10.2%	23.1µM*
O=C(C[C@H]1CC[C@H]2[C@@H](COC[C@@H](O)CN2Cc2cc(F)ccc2F)O1)NCc1ccc(Cl)cc1	-21.1	x	u	x	x	u
CC1CCN(S(=O)(=O)c2ccc(C(=O)Nc3nnc(C4=COCCO4)o3)cc2)CC1	71.4	1.7%	23.1µM*	4.4%	-28.1%	u
O=[N+]([O-])c1ccc(OC/C=C2\Oc3ccc([N+](=O)[O-])cc3C2N2CCOCC2)cc1 (stereo not given)	-58.9*	-1.7%	u	2.8%	27.1%	23.1µM*
Cc1cc(Cl)c2oc(C(=O)NCC(C)(C)N3CCOCC3)c(C)c2c1	49.9	12.3%	23.1µM*	1.0%	-6.4%	u
CCOC(=O)c1ccc(NC(=O)C2=C(C)C(=O)OC23CCN(C(C)=O)CC3)cc1	x	0.0%	27.1%	-2.5%	-14.0%	1.9%
COC(=O)[C@@H](NCc1ccc(OC)c(B(O)O)c1)C(C)C	-2.6	16.1%	4.0%	x	-0.7%	-10.9%
CSCCC(NC(=O)c1ccccc1)C(=O)N1CC(C)OC(C)C1 (stereo not given)	-0.5	-6.9%	-0.1%	0.6%	6.8%	9.0%
